In the supplement of paper PMC6411743:
± gives the standard deviation of the averaged measurements. The full data set covers some 5,400 targets. This sample favours those with the largest changes.

Legend:
Test in all cases: NP40-soluble protein abundance relative to vehicle (solubility fold change) (ratio); higher = more soluble protein in presence of GTP
GLA = molecular target: T1, GLA (UniProt P06280)
T1 sequence (whole entry): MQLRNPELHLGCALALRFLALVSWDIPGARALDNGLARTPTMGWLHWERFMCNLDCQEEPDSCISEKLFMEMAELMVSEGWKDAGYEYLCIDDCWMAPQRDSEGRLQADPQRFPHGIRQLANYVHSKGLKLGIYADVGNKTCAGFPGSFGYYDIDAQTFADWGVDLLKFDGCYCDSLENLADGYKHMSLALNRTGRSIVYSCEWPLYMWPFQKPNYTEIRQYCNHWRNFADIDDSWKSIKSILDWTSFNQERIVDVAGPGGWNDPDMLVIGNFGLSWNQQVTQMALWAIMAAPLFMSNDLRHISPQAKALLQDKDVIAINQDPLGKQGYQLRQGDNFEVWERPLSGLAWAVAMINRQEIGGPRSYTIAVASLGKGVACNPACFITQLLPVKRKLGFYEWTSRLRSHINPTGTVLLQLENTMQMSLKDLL
Procedure, shortened: (§1)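 Data come from three independent experiments in which Dounce-homogenised Jurkat crude lysate was treated at eight concentrations from 0.1 to 10 mM. Treatment ran 10 min at room temperature and then 3 min at 37 °C, after which 0.8% NP40 and benzonase were added for 60 min at 4 °C before ultracentrifugation. The supernatant underwent TMT labelling and LC-MS/MS, and vsn-normalised intensities were expressed as fold change against the detergent-processed vehicle in each replicate.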

SEC24A = molecular target: T2, SEC24A (UniProt O95486)
T2 sequence (whole entry): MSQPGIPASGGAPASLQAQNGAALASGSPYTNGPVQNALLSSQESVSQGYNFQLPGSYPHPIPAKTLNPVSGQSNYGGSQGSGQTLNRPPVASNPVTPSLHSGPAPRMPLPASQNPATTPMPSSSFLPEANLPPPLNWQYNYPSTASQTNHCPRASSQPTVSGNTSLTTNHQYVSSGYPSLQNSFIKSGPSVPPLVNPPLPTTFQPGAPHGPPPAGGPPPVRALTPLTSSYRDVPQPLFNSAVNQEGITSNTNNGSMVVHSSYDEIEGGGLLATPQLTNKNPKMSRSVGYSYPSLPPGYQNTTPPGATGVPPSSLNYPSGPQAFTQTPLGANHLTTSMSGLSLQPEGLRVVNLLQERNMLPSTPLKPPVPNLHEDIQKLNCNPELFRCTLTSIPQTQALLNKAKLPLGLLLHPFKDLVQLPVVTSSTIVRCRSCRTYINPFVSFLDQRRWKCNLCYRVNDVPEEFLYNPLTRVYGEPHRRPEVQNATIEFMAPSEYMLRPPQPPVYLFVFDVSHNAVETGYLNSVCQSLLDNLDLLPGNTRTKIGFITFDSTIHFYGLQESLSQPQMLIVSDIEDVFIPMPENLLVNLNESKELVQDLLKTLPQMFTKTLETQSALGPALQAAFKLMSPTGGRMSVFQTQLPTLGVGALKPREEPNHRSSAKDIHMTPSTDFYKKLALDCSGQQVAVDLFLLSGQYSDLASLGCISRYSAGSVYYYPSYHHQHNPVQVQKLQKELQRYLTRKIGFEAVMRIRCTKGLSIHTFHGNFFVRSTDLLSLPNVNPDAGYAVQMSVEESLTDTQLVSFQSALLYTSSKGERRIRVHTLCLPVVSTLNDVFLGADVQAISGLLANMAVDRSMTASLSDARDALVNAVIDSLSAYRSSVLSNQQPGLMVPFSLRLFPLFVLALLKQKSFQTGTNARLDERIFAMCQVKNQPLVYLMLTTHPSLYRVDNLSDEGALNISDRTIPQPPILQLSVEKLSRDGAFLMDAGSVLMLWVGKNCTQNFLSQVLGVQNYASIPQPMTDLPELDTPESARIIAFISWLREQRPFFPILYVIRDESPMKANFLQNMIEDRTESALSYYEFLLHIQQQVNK
Procedure, shortened: as §1

TXNL1 = molecular target: T3, TXNL1 (UniProt O43396)
T3 sequence (whole entry): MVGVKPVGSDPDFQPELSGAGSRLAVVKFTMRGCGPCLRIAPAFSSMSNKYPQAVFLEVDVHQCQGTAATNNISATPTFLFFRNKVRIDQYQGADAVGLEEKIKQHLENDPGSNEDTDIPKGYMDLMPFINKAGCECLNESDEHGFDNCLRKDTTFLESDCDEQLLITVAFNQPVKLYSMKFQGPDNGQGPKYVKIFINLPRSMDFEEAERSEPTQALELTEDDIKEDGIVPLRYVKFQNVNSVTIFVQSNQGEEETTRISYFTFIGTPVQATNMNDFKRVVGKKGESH
Procedure, shortened: as §1

Compound: Nc1nc2c(ncn2[C@@H]2O[C@H](COP(=O)(O)OP(=O)(O)OP(=O)(O)O)[C@@H](O)[C@H]2O)c(=O)[nH]1 [guanosine triphosphate]
- NP40-soluble protein abundance (GLA; concentration: 0.1mM): 1.04 ± 0.017
- NP40-soluble protein abundance (GLA; concentration: 0.5mM): 1.04 ± 0.018
- NP40-soluble protein abundance (GLA; concentration: 1mM): 1.01 ± 0.039
- NP40-soluble protein abundance (GLA; concentration: 2mM): 0.982 ± 0.068
- NP40-soluble protein abundance (GLA; concentration: 4mM): 0.985 ± 0.063
- NP40-soluble protein abundance (GLA; concentration: 6mM): 0.966 ± 0.087
- NP40-soluble protein abundance (GLA; concentration: 8mM): 0.983 ± 0.04
- NP40-soluble protein abundance (GLA; concentration: 10mM): 0.979 ± 0.048
- NP40-soluble protein abundance (SEC24A; concentration: 0.1mM): 0.974 ± 0.013
- NP40-soluble protein abundance (SEC24A; concentration: 0.5mM): 0.986 ± 0.021
- NP40-soluble protein abundance (SEC24A; concentration: 1mM): 0.926 ± 0.041
- NP40-soluble protein abundance (SEC24A; concentration: 2mM): 0.909 ± 0.026
- NP40-soluble protein abundance (SEC24A; concentration: 4mM): 0.957 ± 0.019
- NP40-soluble protein abundance (SEC24A; concentration: 6mM): 0.944 ± 0.02
- NP40-soluble protein abundance (SEC24A; concentration: 8mM): 0.909 ± 0.027
- NP40-soluble protein abundance (SEC24A; concentration: 10mM): 0.915 ± 0.036
- NP40-soluble protein abundance (TXNL1; concentration: 0.1mM): 0.993 ± 0.02
- NP40-soluble protein abundance (TXNL1; concentration: 0.5mM): 1.03 ± 0.064
- NP40-soluble protein abundance (TXNL1; concentration: 1mM): 1.02 ± 0.042
- NP40-soluble protein abundance (TXNL1; concentration: 2mM): 1.01 ± 0.07
- NP40-soluble protein abundance (TXNL1; concentration: 4mM): 1 ± 0.052
- NP40-soluble protein abundance (TXNL1; concentration: 6mM): 1.01 ± 0.046
- NP40-soluble protein abundance (TXNL1; concentration: 8mM): 1 ± 0.044
- NP40-soluble protein abundance (TXNL1; concentration: 10mM): 1.01 ± 0.054
